Compound activity as filed in PubChem BioAssay.
ALDH1A1 inh – ALDH1A1 (human) enzyme inhibition. Potency, µM (series often up to 75.3 µM), inactives show at the top dose activity, negative = inhibition, hits mostly inhibitors. P00352. 220,000 tested, 7.3% active. AID 1030. Purified ALDH1A1, NADH fluorescence, propionaldehyde substrate;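 further: potency means the concentration at half of the fitted maximal effect; plate controls were no enzyme wells and a reference inhibitor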
Target sequence (P00352 whole entry, looked up): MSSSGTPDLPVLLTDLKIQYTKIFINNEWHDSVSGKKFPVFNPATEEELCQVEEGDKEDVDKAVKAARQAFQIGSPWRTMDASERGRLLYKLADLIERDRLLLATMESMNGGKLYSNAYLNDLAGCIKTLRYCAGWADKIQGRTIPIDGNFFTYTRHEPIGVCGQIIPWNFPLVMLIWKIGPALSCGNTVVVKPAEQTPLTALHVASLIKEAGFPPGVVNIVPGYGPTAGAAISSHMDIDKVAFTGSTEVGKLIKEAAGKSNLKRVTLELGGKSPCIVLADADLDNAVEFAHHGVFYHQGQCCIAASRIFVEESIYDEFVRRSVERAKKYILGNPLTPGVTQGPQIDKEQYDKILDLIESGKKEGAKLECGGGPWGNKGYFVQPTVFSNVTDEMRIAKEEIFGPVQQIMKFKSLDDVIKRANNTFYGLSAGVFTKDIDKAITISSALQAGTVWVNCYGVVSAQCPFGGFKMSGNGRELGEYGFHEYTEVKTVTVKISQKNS
HTT ATP protect – protects HTT-Q103 PC12 cells, measured by ATP; PC12 HTT-Q103 induced, cytoprotection, ATP luminescence, 40 h; Potency, µM (series often up to 56.4 µM), for inactives: cytoprotection (ATP increase), usual class: activators; 230,000 tested, 0.14% active; AID 1471; active means well fitted curve in the direction sought with a large enough effect; inconclusive means small, poorly fitted or top-dose-only effect, or another doubt; inactive means no such curve, though single readings can be large; an effect the other way counts as inactive or inconclusive; further: potency means the concentration at half of the fitted maximal effect; % of control where 0% means no effect; nearly all actives have a fitted effect of over 45% in size
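PC12 cells with ecdysone-inducible HTT exon 1 Q103-GFP, induced with 100 nM tebufenozide and co-treated with library compounds in a dose series (1536-well, 1500 cells/well). Cytoprotection read as ATP content by ATPlite luminescence.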
HTT aggregate – mutant huntingtin aggregation inhibition | PC12 HttQ103-GFP aggregates, Acumen cytometry, 40 h | Potency, µM (highest dose often 46.1 µM), for the others: at the top dose activity change, negative = inhibition, usual class: inhibitors | 220,000 tested, 1.1% active; active means well fitted curve in the direction sought with a large enough effect; inconclusive means small, poorly fitted or top-dose-only effect, or another doubt; inactive means no such curve, though single readings can be large; an effect the other way counts as inactive or inconclusive; further: potency means the concentration at half of the fitted maximal effect; on the % scale 0 is the no-effect control and ±100 the full control effect; nearly all actives have a fitted effect of over 60% in size
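Aggregate formation scored by laser-scanning cytometer (488 excitation, 500–530 emission) in lysed PC12 cells expressing Q103-GFP after 100 nM tebufenozide induction; library tested in dose series, with ATPLite reagent added in the multiplex.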
GoLoco inh red – RGS12 GoLoco-Gai1 interaction inhibition | Gai1:RGS12 GoLoco peptide FP, rhodamine, 10 min | Potency, µM (titrated, usually from 61.6 µM), for the others: top-dose activity, negative = inhibition, actives largely listed as inhibitors | 230,000 tested, 0.44% active; active means well fitted inhibition curve with a large enough effect, not every such curve was filed as active; inactive means no such curve, though single readings can be large or run the other way; further: potency means the concentration at half of the fitted maximal effect; on the % scale 0 is the no-effect control and ±100 the full control effect; nearly all actives have a fitted effect of over 30% in size
HPGD inh – blocks human HPGD enzyme activity; P15428; purified HPGD, NADH fluorescence kinetic, PGE2 substrate; Potency, µM, for inactives: at the top dose activity change, negative = inhibition, most hits filed as inhibitors; 150,000 tested, 4.3% active; AID 894; further: potency means the concentration at half of the fitted maximal effect; on the % scale 0 is the no-effect control and ±100 the full control effect
Target sequence (P15428 whole entry, looked up): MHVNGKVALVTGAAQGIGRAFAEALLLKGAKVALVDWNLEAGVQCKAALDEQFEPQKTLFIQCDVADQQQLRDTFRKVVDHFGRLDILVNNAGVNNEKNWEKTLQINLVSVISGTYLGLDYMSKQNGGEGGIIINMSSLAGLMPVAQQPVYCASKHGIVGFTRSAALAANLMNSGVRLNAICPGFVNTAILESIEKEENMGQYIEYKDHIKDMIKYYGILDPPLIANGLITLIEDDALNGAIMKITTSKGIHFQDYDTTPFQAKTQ
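NADH formation kinetics: reaction with 30 uM PGE2 and 1 mM NAD+ (final), 20 nM enzyme, Tris-HCl pH 8 with Tween 20, after 15 min compound preincubation at room temperature. Fluorescence change, last versus first of five reads.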
PNC inhibitor – inhibitors of perinucleolar compartment assembly. PC3M PTB-GFP, PNC prevalence imaging, 16 h; active compounds read low. activity change (PNC), negative = inhibition, % at 10 µM. 140,000 tested, 3.1% active. AID 2417;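 active means readout at or below -70, meaning at least 70% loss of cells showing the perinucleolar compartment, a nuclear body marking cancer cells; inconclusive means readout between -30 and a set limit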;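 further: plate controls were DMSO wells for no effect and camptothecin positive control wells for full effect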
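Compounds are pinned in duplicate onto adhered PC3M cells stably expressing GFP-tagged PTB and incubated 16 h at 37 C. Cells are then fixed, nuclei stained with Hoechst, and PNC-positive cells counted.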
* = called active by the depositor; u = inconclusive; x = no result given; ! = not confirmed by another sample; [ ] = dose if it differs, or a comment. A selection: hits, their analogues and other compounds. The true share with any hit is near 11%. Unless noted, the call rests on the fitted dose curve; in most records, active means well fitted inhibition curve with a large enough effect (not every such curve was filed as active); inconclusive means small, poorly fitted or top-dose-only effect, or another doubt; inactive means no such curve, though single readings can be large or run the other way.

SMILES	ALDH1A1 inh	HTT ATP protect	HTT aggregate	GoLoco inh red	HPGD inh	PNC inhibitor
Nc1ccccc1N=c1ssnc1Cl	u	-33%	8%	-29%	x	x
COc1ccccc1N(CC(=O)NCc1ccccc1)C(=O)CCC(=O)Nc1ccccn1	-8%	10%[10 µM]	-8%	4%	-14%	-100*
O=C(/C(N=Nc1cccc(C(F)(F)F)c1)=C(/O)c1cccs1)C(F)(F)F	0%	1%[10 µM]	-21%[9.22 µM]	3%	x	x
Cn1cccc1C(=O)N1CCC2(CC1)CN(Cc1cc(C(F)(F)F)cc(C(F)(F)F)c1)C2	2%	-31%	x	-9%	-2%	x
O=C(Nc1ccc(-c2noc(CCc3ccccc3)n2)cc1)c1ccco1	u	-39%[10 µM]	-34%	19%	25µM*	-89*
COc1ccc(CC2CCOC2=O)cc1 (stereo not given)	2%	-12%	10%	5%	-15%	-127*
Cc1cc2ncn(/N=C/c3ccc(-c4ccccc4)o3)c2cc1C	-9%	6%	2%	5%	u	-9
Cn1cccc1/C=C1\SC(=S)N(Nc2ccccc2)C1=O	3.5µM*	-13%[10 µM]	17%[9.22 µM]	15%	x	x
CCc1nnc(NC(=O)CSc2nnc(CNc3ccc(F)cc3)n2C2CCCCC2)s1	10µM*	-13%	33%	-5%	-9%	44
CC1=NN(c2ccc(Cl)cc2)C(=O)C1C(c1ccccc1O)c1c(C)[nH]n(-c2ccc(Cl)cc2)c1=O (stereo not given)	7.5µM*	5%[10 µM]	u	11%	7.9µM*	-22
CN(C)S(=O)(=O)c1ccc(NC(=O)C2CCCN(C(=O)c3ccc(Cl)cc3)C2)cc1 (stereo not given)	13µM*	-11%[10 µM]	21%	-3%	-18%	6
CCOc1ccc(S(=O)(=O)N(CC(=O)N/N=C/c2ccc(-c3ccc([N+](=O)[O-])cc3)o2)c2ccccc2)cc1	25µM*	-88%	-1%	-2%	-21%	47
COc1ccccc1CCn1c(=O)c(CCc2ccccc2)nc2cncnc21	u	-38%	x	-9%	x	x
COc1ccccc1/C=C/C1(C(=O)NC2CCCC2)CC(=O)N1c1ccc(C)cc1 (stereo not given)	u	12%[1.9 µM]	u	11%	-8%	u
O=C(CNC(=O)c1ccc(F)cc1)N/N=C/c1ccc(O)c([N+](=O)[O-])c1	u	12%[10 µM]	u	3%	25µM*	-25
N#Cc1c(-c2ccc(Br)cc2)cc(-c2cccnc2)nc1N	2%	-13%[10 µM]	-8%	4%	-11%	-11
O=C(Nc1ccccc1)C1CCCCC1	8%	-20%[10 µM]	-16%	-11%	25µM*	u
COc1ccc(Br)cc1C(=O)Nc1ccc(C(=O)NCC(C)C)cc1	u	-15%[10 µM]	-5%[9.22 µM]	-2%	x	x
Cc1ccc(C(=O)O/N=C/c2c(N3CCOCC3)n(C)c3ccccc23)cc1	u	-15%	u	15%	u	82
O=C1Nc2ccc(Br)cc2C1(O)Cc1ccccn1 (stereo not given)	12%	-18%[10 µM]	4%	16%	-3%	-114*
Cc1ccc(CSc2nnc3ccc(-c4ccncc4)nn23)cc1	0%	-35%	-17%	2%	x	x
CCOC(=O)C1CCCN(CC(O)COc2cccc(C)c2)C1 (stereo not given)	7%	x	-3%	-10%	25µM*	-13
CCOC(=O)C1C(C(=O)NN)C1C(=O)Nc1ccccc1 (stereo not given)	-5%	3%[10 µM]	-3%	13%	x	x
COc1ccc(Nc2ccc3c(c2)=NC2(CCCCC2)[N+]=3[O-])cc1	3.5µM*	-107%	u	0%	-16%	13
CC(CN(C)C)C(C)(O)Cc1ccc(Cl)cc1 (stereo not given)	u	7%	2%	10%	-8%	x
SMILES	ALDH1A1 inh	HTT ATP protect	HTT aggregate	GoLoco inh red	HPGD inh	PNC inhibitor
CC(Oc1ccccc1)C(=O)NC1=NCCS1 (stereo not given)	-2%	-9%	8%	3%	x	x
COC(=O)c1ccccc1NC(=O)c1ccccc1SC	-4%	-6%[1.9 µM]	-13%	-9%	-30%	18
CN(C)c1ccc(NC(=O)CSc2nc3c(c(=O)[nH]2)CCCC3)cc1	-13%	2%[10 µM]	1%	-1%	-12%	50
CC(C)(C)c1ccc(OCC(=O)N2CCCCCC2)c(Br)c1	u	7%	u	1%	x	x
COc1ncc2nc(-c3ccccc3)c(=O)n(CCc3ccccc3)c2n1	u	u	x	-5%	x	x
O=C(O)c1sc2cc(C(F)(F)F)cnc2c1-c1ccccc1	3%	-3%	6%	2%	-16%	-14
Cc1ccc(/C=C2/C(=O)c3ccc(C(=O)O)cc3C2=O)o1	7.1µM*	-14%[10 µM]	16%[9.22 µM]	244%	x	x
NC(Cc1ccc(O)c(O)c1)C(=O)O (stereo not given)	u	x	x	-14%	u	x
COc1ccc(C)cc1NC(=O)C(CCS(C)(=O)=O)NC(C)=O (stereo not given)	-2%	5%[10 µM]	-5%	6%	-6%	-12
O=C(O)/C=C/C(=O)Nc1nccs1	0%	5%[10 µM]	15%[9.22 µM]	9%	x	x
O=C(c1ccc(C#CC2(O)CCCCC2)cc1)N1CCOCC1	-11%	-7%	-7%	-9%	14µM*	u
Cc1ccc(CCNC(=O)C23CN(Cc4ccccc4)CC2C(c2cccc([N+](=O)[O-])c2)=NO3)cc1 (stereo not given)	u	-4%[10 µM]	18%	-14%	-18%	u
Cc1nc(-c2ccc(C(=O)Nc3cccc(Br)c3)cc2)cs1	-4%	-157%	-14%	3%	x	x
O=C(NCc1cccs1)Nc1cccs1	18µM*	-19%	u	27%	u	-27
NC(=O)CSc1cn(Cc2ccccc2)c2ccccc12	7.9µM*	-34%	-8%	-24%	x	x
O=C(/C=C/c1ccccc1)/C=C/c1ccccc1	32µM*	34%[0.074 µM]	-19%	-10%	-22%	u
CN(C)S(=O)(=O)c1ccc(C(=O)Nc2ccccc2SCCC#N)cc1	16µM*	-18%	3%	-4%	x	x
S=c1nc[nH]c2c1cnn2-c1ccccc1	3.2µM*	-13%[10 µM]	-1%[9.22 µM]	-9%	x	x
CCCCNS(=O)(=O)c1ccc(S(=O)(=O)NCc2ccncc2)cc1	9%	x	7.9µM*	3%	2%	u
CCOC(=O)C12CC1/C(=N/O)c1ccccc1O2 (stereo not given)	-6%	x	x	1%	-11%	x
COc1cc(/C=C2/C(=O)N=C(N)N2C)cc(OC)c1OC	u	-5%	6%	-12%	16µM*	31
COc1ccc(-c2nc3cnc(N4CCNCC4)nc3n(CCc3ccccc3)c2=O)cc1	u	u	x	1%	u	x
COc1ccc(S(=O)(=O)N(C)C)cc1NC(=O)CSc1nnc(-c2cccnc2)o1	3%	-4%	4%	2%	x	x
